Assay results from PubChem BioAssay AID1159580 (chemical genetic matrix, 2015).
Out of some 5,500 compounds screened, about 2,000 (36%) were called active. About 18% were inconclusive and are not listed. The list shows a part of the results. Unmarked numbers belong to inactive results. Cut-off read from the data, not from the text of the source: active = normalized growth mostly below about 0.91 (no sharp cut-off); inconclusive = no clear call, values can overlap the other calls; inactive = mostly above about 0.92.

Assay: chemical genetic growth profiling, strain panel (AID 1159580);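 note: tested at 20 µM; growth read once vehicle control cultures reached saturation at 30 °C; 1 = growth at the plate median or of vehicle wells; lower values mean less growth of the strain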
Settings: S. cerevisiae deletion strains, growth OD

SMILES: O=C(c1ccc(OCCN2CCCCC2)cc1)c1c(-c2ccc(O)cc2)sc2cc(O)ccc12
- normalized growth (locus YAL021C, strain ccr4, active compounds read low): 0.971
- normalized growth (locus YAL026C, strain drs2, active compounds read low): 0.987
- normalized growth (locus YAL030W, strain snc1, active compounds read low): 1.01
- normalized growth (locus YAL040C, strain CLN3, active compounds read low): 1.02
- normalized growth (locus YBL061C, strain skt5, active compounds read low): 1.01
- normalized growth (locus YBR009C, strain hhf1, active compounds read low): 1
- normalized growth (locus YBR023C, strain chs3, active compounds read low): 1.01
- normalized growth (locus YBR171W, strain sec66, active compounds read low): 1.04
- normalized growth (locus YBR231C, strain swc5, active compounds read low): 0.989
- normalized growth (locus YBR279W, strain paf1, active compounds read low): 1.02
- normalized growth (locus YCL011C, strain gbp2, active compounds read low): 1.02
- normalized growth (locus YCL016C, strain dcc1, active compounds read low): 1
- normalized growth (locus YCL061C, strain MRC1 (second series), active compounds read low): 0.998
- normalized growth (locus YCL061C, strain MRC1, active compounds read low): 1.01
- normalized growth (locus YCL069W, strain vba3, active compounds read low): 1.03
- normalized growth (locus YCR088W, strain abp1, active compounds read low): 1.02
- normalized growth (locus YDL005C, strain med2, active compounds read low): 1.04
- normalized growth (locus YDL040C, strain nat1, active compounds read low): 1.02
- normalized growth (locus YDR001C, strain nth1, active compounds read low): 1.02
- normalized growth (locus YDR069C, strain doa4, active compounds read low): 1.01
- normalized growth (locus YDR137W, strain rgp1, active compounds read low): 1.09
- normalized growth (locus YDR150W, strain NUM1, active compounds read low): 0.977
- normalized growth (locus YDR159W, strain sac3, active compounds read low): 0.984
- normalized growth (locus YDR195W, strain ref2): 1.01
- normalized growth (locus YDR297W, strain sur2, active compounds read low): 1.01
- normalized growth (locus YDR334W, strain swr1, active compounds read low): 1.02
- normalized growth (locus YDR335W, strain msn5, active compounds read low): 1.03
- normalized growth (locus YDR363W, strain ESC2, active compounds read low): 0.983
- normalized growth (locus YDR392W, strain spt3, active compounds read low): 0.41 (active)
- normalized growth (locus YEL003W, strain gim4, active compounds read low): 1.02
- normalized growth (locus YEL037C, strain rad23, active compounds read low): 1.04
- normalized growth (locus YEL061C, strain CIN8 (second series), active compounds read low): 1.03
- normalized growth (locus YER002W, strain NOP16, active compounds read low): 1
- normalized growth (locus YER015W, strain faa2, active compounds read low): 1.01
- normalized growth (locus YER016W, strain bim1, active compounds read low): 1.01
- normalized growth (locus YER111C, strain swi4, active compounds read low): 1.03
- normalized growth (locus YER155C, strain BEM2 (second series), active compounds read low): 0.608 (active)
- normalized growth (locus YFR010W, strain ubp6, active compounds read low): 1.04
- normalized growth (locus YGL167C, strain pmr1, active compounds read low): 1.03
- normalized growth (locus YGL173C, strain kem1, active compounds read low): 1.01
- normalized growth (locus YGL227W, strain vid30, active compounds read low): 1.01
- normalized growth (locus YGL240W, strain doc1, active compounds read low): 0.967
- normalized growth (locus YGL253W, strain hxk2, active compounds read low): 1.02
- normalized growth (locus YHR013C, strain ard1, active compounds read low): 0.958
- normalized growth (locus YHR027C, strain rpn1, active compounds read low): 1.01
- normalized growth (locus YHR030C, strain SLT2, active compounds read low): 0.968
- normalized growth (locus YHR079C, strain IRE1, active compounds read low): 0.968
- normalized growth (locus YHR142W, strain chs7, active compounds read low): 0.983
- normalized growth (locus YJL092W, strain hpr5, active compounds read low): 1.01
- normalized growth (locus YJL095W, strain BCK1 (second series), active compounds read low): 1.02
- normalized growth (locus YJL095W, strain BCK1, active compounds read low): 1
- normalized growth (locus YJL115W, strain asf1, active compounds read low): 1.03
- normalized growth (locus YJL129C, strain trk1, active compounds read low): 1.01
- normalized growth (locus YJL154C, strain vps35, active compounds read low): 1.03
- normalized growth (locus YJL164C, strain tpk1, active compounds read low): 0.982
- normalized growth (locus YJL166W, strain qcr8, active compounds read low): 0.968
- normalized growth (locus YJL187C, strain SWE1, active compounds read low): 1.02
- normalized growth (locus YJR066W, strain TOR1, active compounds read low): 0.924
- normalized growth (locus YKL160W, strain elf1, active compounds read low): 0.982
- normalized growth (locus YKR026C, strain gcn3, active compounds read low): 1.01
- normalized growth (locus YKR091W, strain srl3, active compounds read low): 1.02
- normalized growth (locus YLL001W, strain dnm1, active compounds read low): 1.01
- normalized growth (locus YLL026W, active compounds read low): 1.01
- normalized growth (locus YLL041C, strain sdh2, active compounds read low): 1.02
- normalized growth (locus YLR027C, strain aat2, active compounds read low): 1.01
- normalized growth (locus YLR113W, strain HOG1, active compounds read low): 0.986
- normalized growth (locus YLR221C, strain rsa3, active compounds read low): 1
- normalized growth (locus YLR258W, strain gsy2, active compounds read low): 1.01
- normalized growth (locus YLR262C, strain YPT6 (second series), active compounds read low): 1.01
- normalized growth (locus YLR320W, strain mms22, active compounds read low): 0.911
- normalized growth (locus YLR342W, strain FKS1, active compounds read low): 1
- normalized growth (locus YLR357W, strain rsc2, active compounds read low): 0.964
- normalized growth (locus YLR370C, strain arc18, active compounds read low): 1.03
- normalized growth (locus YLR384C, strain iki3, active compounds read low): 1.04
- normalized growth (locus YML120C, strain ndi1, active compounds read low): 1.01
- normalized growth (locus YMR058W, strain fet3, active compounds read low): 1.01
- normalized growth (locus YMR125W, strain sto1, active compounds read low): 0.989
- normalized growth (locus YMR129W, active compounds read low): 1.02
- normalized growth (locus YMR205C, strain PFK2, active compounds read low): 0.981
- normalized growth (locus YMR231W, strain pep5, active compounds read low): 1.03
- normalized growth (locus YMR307W, strain GAS1, active compounds read low): 0.917
- normalized growth (locus YNL071W, strain lat1, active compounds read low): 0.854 (active)
- normalized growth (locus YNL128W, strain TEP1, active compounds read low): 1.02
- normalized growth (locus YNL175C, strain NOP13, active compounds read low): 0.993
- normalized growth (locus YNL183C, strain NPR1, active compounds read low): 0.965
- normalized growth (locus YNL197C, strain WHI3, active compounds read low): 0.998
- normalized growth (locus YNL209W, strain ssb2, active compounds read low): 1.01
- normalized growth (locus YNL224C, strain SQS1, active compounds read low): 1.01
- normalized growth (locus YNL248C, strain rpa49, active compounds read low): 0.986
- normalized growth (locus YNL322C, strain KRE1 (second series), active compounds read low): 1.02
- normalized growth (locus YNR049C, strain mso1, active compounds read low): 1.02
- normalized growth (locus YOR001W, strain rrp6, active compounds read low): 1
- normalized growth (locus YOR070C, strain gyp1, active compounds read low): 1.02
- normalized growth (locus YOR080W, strain dia2, active compounds read low): 1.02
- normalized growth (locus YOR083W, strain WHI5 (second series), active compounds read low): 0.997
- normalized growth (locus YOR083W, strain WHI5, active compounds read low): 0.979
- normalized growth (locus YOR106W, strain vam3, active compounds read low): 0.987
- normalized growth (locus YOR231W, strain MKK1, active compounds read low): 0.995
- normalized growth (locus YOR265W, strain rbl2, active compounds read low): 1.01
- normalized growth (locus YOR270C, strain vph1, active compounds read low): 1.01
- normalized growth (locus YOR290C, strain snf2, active compounds read low): 0.995
- normalized growth (locus YPL051W, strain arl3, active compounds read low): 0.977
- normalized growth (locus YPL055C, strain LGE1, active compounds read low): 0.826 (active)
- normalized growth (locus YPL078C, strain atp4, active compounds read low): 0.985
- normalized growth (locus YPL106C, strain sse1, active compounds read low): 1.01
- normalized growth (locus YPL240C, strain hsp82, active compounds read low): 1.03
- normalized growth (locus YPL241C, strain CIN2, active compounds read low): 1
- normalized growth (locus YPL256C, strain CLN2, active compounds read low): 0.97
